Screening data from PubChem.
Most compounds without a hit are left out; they make up all but 15% or so of the library.
Sm TGR inh – S. mansoni TGR enzyme inhibition | 360,000 tested, 3% active | purified TGR, DTNB reduction, TNB absorbance 405 nm | Q962Y6 | Potency, µM (titrated, usually from 114 µM), inactives show at the top dose activity change, negative = inhibition, most hits filed as inhibitors; note: potency is the fitted concentration of half-maximal effect; % is set by controls: 0 for no effect and ±100 for the full control effect; nearly all actives have a fitted effect of over 60% in size
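Kinetic colorimetric format: TGR-catalysed, NADPH-driven DTNB reduction monitored via TNB absorbance. Enzyme dispensed at 20 nM; compound exposure 15 min at room temperature before reaction start.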
Pf growth 48h – P. falciparum growth inhibition at 48 hours (one generation); P. falciparum luciferase growth in erythrocytes, 48 h; Potency, µM (highest dose often 28.7 µM), inactives show top-dose activity change, negative = inhibition, hits mostly inhibitors; 310,000 tested, 5.9% active; AID 504832; note: potency is the fitted concentration of half-maximal effect; % is set by controls: 0 for no effect and ±100 for the full control effect
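Erythrocytes infected with P. falciparum carrying an integrated firefly luciferase reporter (2% hematocrit, 0.1% parasitemia final) were exposed to compounds in RPMI 1640 with 0.5% Albumax at 37 C, 5% CO2. Growth inhibition was scored as reduced luminescence.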
Pf growth 96h – inhibits malaria parasite growth, 96 h; P. falciparum luciferase reporter growth, 96 h; Potency, µM (top dose mostly 28.7 µM), without a hit: top-dose activity change, negative = inhibition, most hits filed as inhibitors; 320,000 tested, 6.9% active; note: potency is the fitted concentration of half-maximal effect; % is set by controls: 0 for no effect and ±100 for the full control effect
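P. falciparum expressing integrated firefly luciferase, in erythrocytes at 2% hematocrit, 0.05% parasitemia, incubated with compounds 96 h at 37 C, 5% CO2. Growth inhibition read as loss of luminescence; two-generation exposure targets delayed-death apicoplast inhibitors.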
HCMV inh – inhibitors of human cytomegalovirus | HFF cells, HCMV-luciferase reporter, 72 h; stronger effect = lower value | activity change, negative = inhibition, % at 57.5 µM | 410,000 tested, 4.5% active | AID 1259415; in the data active = activity change below about -60%; inconclusive = no clear call, values can overlap the other calls; inactive = above about -39%; note: % is set by controls: 0 for no effect and ±100 for the full control effect
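Two compound doses tested in HFFs infected with HCMV-luciferase, MOI 1 PFU/cell, 72 h at 37C. Lysate luminescence read with OneGlo; data normalized against buffer-only and 10uM Salinomycin inhibitor controls.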
SARS PLpro yeast – blocks SARS-CoV papain-like protease in a yeast assay | S. cerevisiae expressing SARS-CoV PLpro, growth rescue | Potency, µM (titrated, usually from 32.9 µM), for inactives: at the highest dose activity, positive = growth rescue, hits mostly activators | 330,000 tested, 0.19% active | AID 485353; calls by dose curve; note: potency is the fitted concentration of half-maximal effect; 0% is about no effect; nearly all actives have a fitted effect of over 55% in size
HCV inhibitor – inhibitors of hepatitis C virus infection | Huh7.5.1 HCVcc-Cre infection, luciferase reporter, 44 h | Potency, µM (doses to about 41.8 µM), without a hit: at the highest dose activity change, negative = inhibition, actives largely listed as inhibitors | 340,000 tested, 3.4% active; note: potency is the fitted concentration of half-maximal effect; % is set by controls: 0 for no effect and ±100 for the full control effect
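HCVcc-Cre virus at an moi near 0.5 was added right after compound to cells cultured 4 h from seeding (1,000 cells/well). Luciferase activity was determined 44 h later, 15 min after substrate addition at RT.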
Starred values were filed as active, the others as inactive; ? = inconclusive; · = no result shown; [ ] = another dose, or the depositor's remark. Unless noted, calls come from the whole dose curve; as a rule, active = well fitted curve in the direction sought with a large enough effect; inconclusive = small, poorly fitted or top-dose-only effect, or another doubt; inactive = no such curve, though single readings can be large; an effect the other way counts as inactive or inconclusive.

SMILES	Sm TGR inh	Pf growth 48h	Pf growth 96h	HCMV inh	SARS PLpro yeast	HCV inhibitor
O=c1oc2ccccc2c2c1cnc1ccccc12	·	·	·	39.9	-5.4%	7.8%
COCCn1c(Sc2nc(C)cs2)nc2c1c(=O)[nH]c(=O)n2C	-10.6%	-21.9%	13.1µM*	26.7	0.7%	?
CC12CCC(=O)N1C(C(=O)NCc1ccc(Cl)cc1Cl)CS2 (configuration not stated)	-5.4%	-25.7%	51.7%	-34.1	0.5%	-5.7%
CC(O)CNc1nc2c(c(=O)n(C)c(=O)n2C)n1CCc1ccccc1 (configuration not stated)	4.1%	11.3%	12.7%	3.3	4.6%	28.2µM*
CCN(CC)S(=O)(=O)c1ccc2c(c1)c(=O)c(C(=O)NCc1ccc(Cl)cc1)cn2C	1.5%	·	·	6.2	·	·
CCCc1nc2sc3c(c2c(=O)n1NC(=O)c1ccco1)CC(C)(C)OC3	11.2µM*	-15.1%	-28.0%	-20.8	-9.2%	23.1%
COc1ccc(C2C(C(N)=O)=C(C)Nc3nc(CCCO)nn32)cc1OC (configuration not stated)	9.6%	-0.7%	-12.5%	·	-1.0%	8.6%
O=C(Nc1ccc(Cl)cc1)N1CCC(CO)(Cc2ccccc2)CC1	-10.0%	-9.1%	2.62µM*	-19.8	-1.5%	?
CCOc1ccc2nc(N/C(N)=N/C(=S)Nc3cccc(OC)c3)nc(C)c2c1	52.1%	?	?	-11.4	-0.9%	?
CCN(CC)CCCOC(=O)C(OC)(c1ccccc1)c1ccccc1	-8.2%	·	-26.8%	-24.1	10.3%	8.4%
COc1cccc(/C=N/NC(=O)Cn2cnc3c2c(=O)n(C)c(=O)n3C)c1	0.1%	19.2%	41.3%	-17.3	0.1%	8.8%
COc1cccc(C2C(C(=O)c3cc4cccc(OC)c4o3)=C(O)C(=O)N2c2cc(C)on2)c1OC (configuration not stated)	-24.3%	?	41.9%	-26.3	-2.0%	1.1%
CC(C)NCC(O)c1ccc(N)c(C#N)c1 (configuration not stated)	·	-2.3%	12µM*	·	·	·
Cc1ccc(-c2nnc(N3CCCCC3)c3ccccc23)cc1	0.0%	?	-24.8%	-60.8*	-0.9%	?
Cc1ccc(C)c(OCCCCn2ccnc2)c1	2.9%	·	13.1µM*	?	-6.7%	?
CSc1nn(CCc2ccncc2)c(=S)s1	35.5µM*	?	-7.9%	-31.1	-36.5%	8.6%
COC(=O)c1ccc(-n2c(/C=C\c3cccc(Br)c3)nc3ccccc3c2=O)cc1	1.8%	·	·	33.1	·	·
COc1cccc(CC2(CO)CCCN(Cc3ccccc3Cl)C2)c1 (configuration not stated)	-29.8%	21.4%	10.4µM*	-2.8	-0.7%	?
Cc1cccc(C)c1NC(=O)C(c1ccc(C(F)(F)F)cc1)n1c(=O)c(-c2cc3ccccc3[nH]2)nc2ccccc21 (configuration not stated)	·	·	·	-12.7	·	·
CC(=O)Nc1nc(C)c(-c2csc(Nc3ccc(O)cc3)n2)s1	-24.4%	2.62µM*	?	·	2.9%	10µM*
CCNC(=O)C1CCCN(C(=O)c2ccc(OC)c(OC)c2)CC1 (configuration not stated)	·	·	·	1.3	·	·
O=C(O)c1ccc(COc2ccccc2/C=C2/NC(=O)N(c3cccc(Cl)c3)C2=O)cc1	-21.3%	18.5%	?	-6.8	-2.3%	-2.2%
N#Cc1ccc(C(=O)NCc2ccc3c(c2)CCN3C(=O)c2ccc(F)cc2)cc1	-0.5%	·	·	23.9	·	·
O=C1/C(=C\c2cccc(O)c2)SC(=S)N1Cc1ccccc1	0.3%	?	-67.8%	-74.3*	-2.3%	-13.5%
Cc1cc(OCCCCNC(C)C)cc(C(C)C)c1	2.3%	?	6.57µM*	-6.1	-10.0%	?
SMILES	Sm TGR inh	Pf growth 48h	Pf growth 96h	HCMV inh	SARS PLpro yeast	HCV inhibitor
N#CC(C#N)=Cc1ccc(C=C(C#N)C#N)cc1	2.24µM*	?	3.0%	-37.0	0.7%	-9.8%
CC(C)C(O)(c1ccccc1)C(CN1CCOCC1)c1ccccc1 (configuration not stated)	54.8%	?	12.0%	-17.9	8.6%	-19.9%
C/C(=N\NC(=O)c1ccc(Cl)cc1)c1ccc(N2CCOCC2)cc1	0.3%	-3.4%	-3.6%	45.9	13.8%	-7.2%
CCCNc1nc2c(c(=O)n(C)c(=O)n2C)n1Cc1cccc(C)c1	0.0%	?	12.3%[5.75 µM]	-62.3*	18.7%	?
Cc1cc(C(=O)NNS(=O)(=O)c2ccc(C(C)(C)C)cc2)nn1C(C)(C)C	-1.3%	10.4µM*	-92.2%	29.0	0.7%	10.7%
Cc1cc(C)nc(-n2nc(C)cc2NC(=O)c2cccc(S(=O)(=O)N(C)C)c2)n1	6.7%	?	2.3%	·	0.1%	-14.9%
Cc1ccc(-n2ncc3c2CC(C)(C)CC3NC(=O)C2CCOCC2)cc1 (configuration not stated)	?	-8.4%	-1.3%	0.9	?	12.3%
O=C(NCc1ccccc1Cl)C1=CC=CN2CCS(=O)(=O)N=C12	-20.9%	-9.3%	-17.0%	-14.5	3.5%	6.6%
Cn1cccc1CC(=O)N/N=C/C=C/c1ccco1	11.2µM*	65.0%	-15.5%	25.2	8.8%	-4.5%
Cc1ccc(C(=O)NCC(=O)Nc2ccncc2)cc1	1.5%	65.6%	42.2%	-4.4	-6.7%	2.8%
O=C(Nc1ccnn1C1CCN(CCCc2ccccc2)CC1)c1cccc(F)c1	-7.2%	?	22.2%	0.2	1.5%	9.4%
Cc1csc2ncnc(NCCc3ccccn3)c12	-0.5%	18.2%	12.5%	?	-1.1%	7.08µM*
CCCNNC(=O)C(O)(c1ccccc1)c1ccccc1	-14.9%	-0.9%	10.4µM*	-12.1	22.7%	0.6%
Cc1ccc(S(=O)(=O)Nc2ccc(C(=O)Nc3ccncc3)cc2)cc1	4.5%	-26.1%	10.4µM*	28.2	15.0%	-10.4%
CCOc1ccc(CNC(=O)CCCOc2cc(=O)n(C)c3ccccc23)cc1	0.2%	·	·	192.3	8.0%	?
CC1Cc2ccccc2N1S(=O)(=O)c1cccc(C(=O)NCCCn2ccnc2)c1 (configuration not stated)	0.1%	?	?	?	1.9%	-20.1%
CO[C@H]1C[C@@H]2CC[C@@H](C)[C@@](O)(O2)C(=O)C(=O)N2CCCC[C@H]2C(=O)O[C@H]([C@H](C)C[C@@H]2CC[C@@H](O)[C@H](OC)C2)CC(=O)[C@H](C)C=C(C)[C@@H](O)[C@@H](OC)C(=O)[C@H](C)C[C@H](C)C=CC=CC=C1C	14.1µM*	5.22µM*	0.928µM*	·	-10.5%	·
C/C(CCC(C)C)=N\NC(=S)Nc1cc(S(=O)(=O)N2CCOCC2)ccc1N1CCOCC1	2.4%	?	?	-8.8	14.4%	-1.8%
COc1ccc(O)c(-c2c(-c3ccc(Cl)cc3)n[nH]c2C)c1	50.1µM*	?	·	1.2	-0.2%	-3.9%
COc1cc(C(=O)NCC2CCCO2)ccc1OCc1ccc(Cl)cc1 (configuration not stated)	1.1%	?	?	?	-0.5%	?
